The other results are listed elsewhere or left out. The source made the active and inactive calls.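 How the source made its calls: active means mean activation above a set limit carried over from the earlier primary screen; inactive means the rest.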

Our source for the activation values is PubChem BioAssay AID493115 (The Scripps Research Institute Molecular Screening Center, 2011).

In the assay the target is Caspase-7 (Homo sapiens) (UniProt P55210). The experiment in a line: activation of procaspase-7 enzyme – biochemical, absorbance, human, dual procaspase-3/-7 activator project, confirmation (AID 493115).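 Further: 0% = DMSO only and 100% = DMSO with added 5 µM PC-7 enzyme.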 The settings on record: recombinant procaspase-7, Ac-DEVD-pNA absorbance 405 nm; at 8.5 µM; stronger effect = higher value; D23A/D198A/D206A mutant that cannot self-cleave.
Chain of Caspase-7 (Homo sapiens) (P55210 whole entry D23A/D198A/D206A): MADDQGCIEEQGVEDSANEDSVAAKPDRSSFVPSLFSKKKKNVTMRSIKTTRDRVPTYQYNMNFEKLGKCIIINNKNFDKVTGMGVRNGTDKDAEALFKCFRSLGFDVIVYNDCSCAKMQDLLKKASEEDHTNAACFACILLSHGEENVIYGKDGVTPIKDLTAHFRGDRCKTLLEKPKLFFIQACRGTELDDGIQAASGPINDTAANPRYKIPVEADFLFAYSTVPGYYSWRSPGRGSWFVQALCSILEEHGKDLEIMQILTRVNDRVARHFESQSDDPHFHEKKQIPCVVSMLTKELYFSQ
On to `COc1ccc(-c2onc3ccc(C(C)=O)cc23)cc1`, for which the activation is -35.4% (inactive).
The result for `CCOC(=O)C1(CCOC)CCN(Cc2cc3ccccc3s2)CC1` reads 2.06% (inactive); that for `COc1ccccc1N=Cc1c(O)c2ccccc2oc1=O`, -13.5% (inactive).
On to `CCN(CC)c1ccc2oc(=O)c(C)nc2c1`, for which the activation was -21% (inactive).
The result for `CC(=O)Oc1ccc2c(C)c(CC(C)O)c(=O)oc2c1` (stereo not given) reads -34% (inactive); that for `Nc1cccc2c1C(=O)N(Cc1nnc(-c3ccccc3Br)o1)C2=O`, -35.8% (inactive).
In the case of `COc1ccc2sc(-c3ccc(S(C)(=O)=O)cc3)c(C#Cc3cncn3C)c2c1` it was -34.2% (inactive).
The result for `COc1ccc(Nc2ncc(C(=O)N3CCN(c4ccccc4OC)CC3)c3ccccc23)cc1` reads 2.22% (inactive).
In the case of `O=C1OCCN1C(=O)[C@H]1[C@H](c2ccc(F)cc2)C(c2ccccc2)=NN1c1ccc(Br)cc1`, the activation was -35.1% (inactive).
The result for `CC1(C)Cc2c(C#N)c(SCc3nc4ccccc4[nH]3)nc(N3CCOCC3)c2CO1` reads -34.3% (inactive); that for `COc1ccc(Nc2ncnc3sc(-c4ccccc4)cc23)c(OC)c1`, -12.6% (inactive); that for `CCCCOC(=O)Cn1c(=O)n(CC(=O)OCCCC)c2cc(C)ccc21`, 0.05% (inactive).
As for `CNS(=O)(=O)c1cccc(C(=O)NC2CCCc3ccccc32)c1` (stereo not given), the activation is 0.28% (inactive).
In the case of `COc1ccc(/C=N/Nc2nc3ccccc3c(=O)[nH]2)cc1` it was 0.2% (inactive).
The result for `Fc1ccc(N2N=C(c3cccs3)CC2c2ccco2)c(F)c1` (stereo not given) reads -34.9% (inactive).
